Experimental data published in PubChem BioAssay AID1852 (Sanford-Burnham Center for Chemical Genomics, 2009).
Out of some 2,500 compounds screened, about 1,100 (44%) were called active.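 Rule for the calls: active = inhibition above 50% at 4 µM in the single-point screen; inactive = inhibition of 50% or less.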 The set was probably picked from earlier hits. This is one part of the list.

Assay: TNF-a-driven NF-kB reporter inhibitors, primary screen, selectivity assay for NOD1/NOD2 signaling inhibitor project, cell-based, HEK293T NF-kB-Luc, luminescence (AID 1852)
Details: TNF-a induced, 14 h, at 4 µM, stronger effect = higher value

inhibition, active:
O=C(c1ccc(S(=O)(=O)c2ccccc2Cl)c([N+](=O)[O-])c1)N1CCN(Cc2ccccc2)CC1 56.1%
Cc1cnc(NC(=O)C2CC(=O)N(c3cccc(Cl)c3)C2)s1 (stereo unspecified) 92.4%
COc1ccc2cc3c(N)nn(C(=O)c4cccc(F)c4)c3nc2c1 79.2%
COc1ccc(CCNc2ncnc3sc(C)cc23)cc1OC 58.6%
O=C(CN1C(=O)c2ccccc2S1(=O)=O)c1ccc2c(c1)OCCO2 95%
COc1cc(C(=O)NCCOc2cc(C)ccc2C(C)C)cc(OC)c1OC 52.4%
Cc1nn(-c2ccccc2)c(Cl)c1CN(C(=O)CCl)c1ccc(Cl)cc1 105%
O=C(Nc1cccc(S(=O)(=O)N2CCCCC2)c1)c1ccccc1NS(=O)(=O)c1ccc(F)cc1 87%
O=C(O)CCn1cc(/C=C\C(=O)c2ccc(Cl)cc2)c(-c2cccc(Br)c2)n1 77.2%
CC(=O)NC(c1ccc(C)cc1)c1cc(Cl)c2cccnc2c1O (stereo unspecified) 77.9%
COc1ccc(-c2c[n+]3c(n2-c2ccc(C)cc2)CCCCC3)cc1 50.3%
CCN(Cc1ccccc1)S(=O)(=O)c1ccc(C(=O)Nc2nnc(C3CC3)o2)cc1 92.7%
Cc1ccc(C(=O)N/N=C/c2ccc([N+](=O)[O-])s2)cc1 66.9%
O=C(Nc1ccccn1)C1CCN(c2ncnc3c2nc2n3CCCCC2)CC1 66.3%
O=C(NC(c1ccc(Cl)cc1)c1c(O)ccc2ccccc12)c1ccccc1 (stereo unspecified) 78.3%
CCCn1c(SCC(=O)Nc2nc3c(s2)CCCC3)nc2c1c(=O)n(C)c(=O)n2C 71.4%
O=C(c1cnc(N2CCN(c3ccccn3)CC2)c2ccccc12)N1CCN(c2cccc(Cl)c2)CC1 53.2%
C/C(=N\NC(=O)c1cc(-c2cccs2)nc2ccccc12)c1ccccn1 106%
CC(=O)n1cc(N(C(=O)CCl)c2ccccc2)c2ccccc21 95.3%
CCOC(=O)c1csc(Nc2nc3ccc(F)cc3s2)n1 106%
COc1ccc(CCNc2ncnc3c2oc2ccccc23)cc1OC 54.8%
CCS(=O)(=O)c1ncc(Cl)c(C(=O)Nc2ccc(S(=O)(=O)N(C)c3ccccc3)cc2)n1 88.3%
C=C(C(=O)c1ccccc1)C(C(=C)C(=O)c1ccccc1)c1ccc(OC)cc1 62.5%
COc1ccc2c(C#N)c3ccccn3c2c1 66.3%
Cc1ccc(N(Cc2cc(=O)[nH]c3ccccc23)C(=O)CCl)c(C)c1 100%
CCOC(=O)c1c(N2C(=O)Nc3cc(Cl)c(Cl)cc3N2O)sc2c1CCCCC2 75.5%
NC(=S)n1[nH]c(-c2ccc([N+](=O)[O-])cc2)c(N=Nc2cccc(Cl)c2)c1=O 86.9%
CCOc1ccc2c(c1)C(=NNC(=O)c1ccncc1)c1cc(OCC)ccc1-2 106%
COc1ccccc1-c1nnc(Sc2nc([N+](=O)[O-])nn2C)o1 54.9%

inhibition, inactive:
CC1=CC(C)(C)Nc2ccc(OC(=O)CN3C(=O)C4CCCCC4C3=O)cc21 (stereo unspecified) 42.7%
Cc1c(Nc2c3ccccc3nc3ccccc23)c(=O)n(-c2ccccc2)n1C 27.4%
Clc1ccccc1Cc1noc(CN2CCN(c3cnccn3)CC2)n1 7.7%
C/C(=N\NC(=O)c1ccc(Cl)c(Cl)c1)c1ccc(Br)s1 40.4%
O=C(Nc1ccc(Cl)cc1)c1ccc(CN2CCc3ccccc3C2)cc1 23.1%
Nc1nc(CSc2nc3ccccc3s2)nc(Nc2ccccc2)n1 -3%
O=C1N(Cc2cccc(Cl)c2)C[C@@H]2C[C@@H](c3cccn3-c3cccnc3)N3CCC[C@@]123 4.8%
CC1=NOC(=O)/C1=C\c1ccc(-c2cc(Cl)ccc2Cl)o1 -2.6%
O=C1C(=O)N(c2nccs2)C(c2ccccc2)/C1=C(\O)c1ccc2c(c1)OCCO2 (stereo unspecified) 31.4%
O=[N+]([O-])c1cc(Cl)cc(/C=N\Nc2ccccn2)c1O 48.8%
CCOC(=O)C(=Cc1ccc(-n2cncn2)cc1)C(=O)OCC 27%
CS(=O)(=O)c1ccc(Sc2nc3ccccc3s2)c([N+](=O)[O-])c1 -1.5%
COc1ccc(-c2cc(C(=O)NCCCN3CCOCC3)on2)cc1OC 6%
CCOC(=O)c1sc2nc(CSc3ccccc3)[nH]c(=O)c2c1C -7.9%
COc1ccc2c(C)nc(Nc3nc(-c4ccccc4)cc(=O)[nH]3)nc2c1 42.1%
O=C(CCl)NC(Cc1ccccc1)c1ccccc1 (stereo unspecified) 21.3%
CN(C)/C=C/C(=O)c1ccc2noc(-c3ccccc3)c2c1 30.4%
CC(C)(C)OC(=O)N1Cc2ccccc2C[C@H]1C(=O)NCC(=O)NC1CCCC1 11%
CCSc1nc2c(c(=O)[nH]c(=O)n2C)n1C/C=C(/C)Cl 11.6%
O=C(O)c1ccc(N/N=C/c2ccc(OC(=O)c3cccc(Cl)c3)cc2)cc1 -26.3%
CC(C)(C)C1CCC2(CC1)C(C#N)=C(SCC(=O)NC1CCCCC1)NC(=O)C2C#N (stereo unspecified) -10.7%
Cc1ccc(/C=C2/SC(=S)N(CCCC(=O)Nc3ccc(O)cc3)C2=O)cc1 -26%
COC(=O)C1CCN(C(=O)C2CCN(C(=O)[C@@H](NS(=O)(=O)c3ccc(C)cc3)C(C)C)CC2)CC1 15.9%
Cc1cccc(-n2c(SC(C)C(=O)O)nc3sc4c(c3c2=O)CCCC4)c1 (stereo unspecified) 45.4%
O=C(c1ccc(Cl)cc1)C1CCCN(Cc2cnn(-c3ccccc3)c2)C1 (stereo unspecified) 5.5%
CCCOC(=O)c1ccc(Oc2cn[nH]c2-c2ccc(O)cc2O)cc1 17.1%
CCn1c(SCc2nc3scc(-c4ccccc4)c3c(=O)[nH]2)nnc1-c1cccs1 1.6%
COc1cc(/C=C/C(=O)c2ccc(C)cc2)ccc1OCC#N 19.5%
CCc1ccc(-c2cc(C)no2)cc1S(=O)(=O)NCCCN1CCN(c2ccccc2)CC1 28.3%
CCCCc1nc(N2CCN(C(=O)c3ccco3)CC2)c(C#N)c2c1CCCC2 29.5%
COc1cccc(OCCn2cc(C=O)c3ccccc32)c1 42.4%
Cc1ccc(S(=O)(=O)Nc2ccc(Br)cc2/C=N/n2cnnc2)cc1 47.3%
